Experimental data reported in PubChem BioAssay AID743279 (National Center for Advancing Translational Sciences (NCATS), 2014).
In all, about 360,000 compounds went through this assay and about 17,000 (4.7%) were called active. Inconclusive results (about 5%) are left out. For the sample, actives were picked, then their nearest neighbours and some compounds at random. A number with no mark means an inactive call. Rule as the data show it: active = activity change below about -50%; inconclusive = mostly about -30% to -49%; inactive = weaker than that.

Assay: qHTS for Inhibitors of Inflammasome Signaling: IL-1-beta AlphaLISA Primary Screen
Settings: THP-1 LPS/ATP IL-1B secretion, 16 h; at 57.5 µM, stronger effect = lower value
Method in brief: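 THP-1 cells pretreated 1 hr with compounds (up to 57.5 uM final), then stimulated with LPS (250 ng/mL final) plus ATP (1.25 mM final); secreted IL-1B measured by AlphaLISA after 16 hr, decreased signal indicating inhibition.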
% is scaled to controls: 0 for no effect and ±100 for the full control effect.

Structure (SMILES)	activity change
CN1CCN(C(=O)c2ccc(-c3ccc(Br)cc3)o2)CC1	-71.3% (active)
O=C(c1cc(COc2ccc(F)c(F)c2)on1)N1CCOCC1	-28.7%
COc1ccccc1NC(=S)NC(=O)C(C)C	3.02%
N=c1n(CCc2ccccc2)c2ccccc2n1Cc1ccccc1F	-81.4% (active)
CC(C)n1c(-c2cccs2)nc2ccccc21	-1.34%
CC(C)Oc1cc(F)ccc1-c1cc(C(=O)Nc2ccc(F)cc2)[nH]n1	-25.4%
CCc1nc(Nc2ccc(NC(C)=O)cc2)c2oc3ccccc3c2n1	-1.52%
CC(=O)Nc1cccc(-c2cc3nc(NCc4cccnc4)n(C)c(=O)c3s2)c1	-0.936%
COc1cc(C#Cc2ccc3cc(CCCO)oc(=O)c3c2)cc(OC)c1	0%
C[N+](C)(C)CCNC(=O)c1c[nH]c2ccccc12	24.4%
Cc1ccc(F)c(S(=O)(=O)NC(=O)C2(C)CCN2C(=O)CCc2cccs2)c1 (configuration not stated)	0.428%
S=C(NCc1cccnc1)Nc1ccc(Cl)cc1Cl	11%
c1ccc(C2c3[nH]c4ccccc4c3CCN2Cc2cccn2-c2cccnc2)nc1 (configuration not stated)	47.2%
CC1CCCCC12NC(=O)N(CC(=O)Nc1ccc(S(=O)(=O)Nc3ncccn3)cc1)C2=O (configuration not stated)	-5.14%
C/C(CC(=O)Nc1ccc(Cl)cc1)=N\NC(=O)C(=O)NCCO	11.5%
Cc1ccc(CS(=O)(=O)c2ncc(Cl)c(C(=O)Nc3nnc(C)s3)n2)cc1	-57.1% (active)
COC(=O)CCCCCN1C(=O)NC(c2ccc(-c3ccccc3)cc2)C(C(=O)OCc2ccccc2)=C1C (configuration not stated)	-1.28%
O=C1CSC(=S)N1c1ccc(Cl)c(Cl)c1	7.49%
COc1ccccc1Oc1ccc(S(=O)(=O)Nc2cccnc2)cc1	-2.24%

Structure (SMILES)	activity change
Cc1cc(C)cc(C(=O)NC(CC(N)=O)c2ccc(N3CCC(N4CCCCC4)CC3)c([N+](=O)[O-])c2)c1 (configuration not stated)	-16.2%
Cc1ccc(S(=O)(=O)N2CCOCC2)cc1NC(=O)COC(=O)c1cnccn1	2.75%
COc1ccc(CCCNC(=O)C2Cc3c(-c4cccc(C(N)=O)c4)ccnc3O2)cc1 (configuration not stated)	34.7%
Nc1cccc2c1C(=O)N(Cc1nnc(-c3ccccc3Br)o1)C2=O	-5.13%
CC(=O)Nc1c(-c2ccc(C)cc2)nc2ccc(Cl)cn12	13.6%
CC(C)c1cc(C(=O)N/N=C/C(Br)=C/c2ccccc2)n[nH]1	-78.1% (active)
CCNC(=O)CN(c1ccc(C)cc1)S(=O)(=O)c1ccc(SC)cc1	-55.3% (active)
C/C(CC(=O)Nc1cccc(F)c1)=N\NC(=O)C(=O)NC1CCCCC1	-10.5%
CCOc1ccc(NC(=O)CN(C)C(=O)c2c(C)noc2C)cc1OCC	2.67%
CC(C)OCC(O)CN1CCN(C(c2ccccc2)c2ccccc2)CC1 (configuration not stated)	-6.29%
Nc1c(Cl)cc(-c2csc(N3CCCC3c3nc4cc(Cl)c(Cl)cc4n3CCOCCO)n2)cc1Cl (configuration not stated)	-4.36%
O=C1NC[C@@H](c2ccccc2)OC(=O)[C@H](Cc2ccc(F)cc2)CC/C=C/C[C@H]1CC(=O)N(CCO)Cc1ccccc1	-57.4% (active)
C=CCc1cc(S(=O)(=O)c2ccc(O)c(CC=C)c2)ccc1O	8.87%
CC1=C(C(=O)N2CCOCC2)CC(CC(=O)NCc2ccco2)C(=O)N1Cc1ccc(F)cc1 (configuration not stated)	17.5%
Cc1cc(C)c(S(=O)(=O)NCC(c2ccc3c(c2)OCO3)N2CCOCC2)c(C)c1 (configuration not stated)	0%
COc1ccc(C(C(=O)NCc2ccccc2)N(Cc2cccs2)C(=O)c2cnccn2)cc1 (configuration not stated)	3.36%
CC(=O)N1CCN(Cc2cc(=O)oc3cc(C)ccc23)CC1	19.5%
Cc1cc(C)c(NC(=O)CSc2nc3ccncc3[nH]2)c(C)c1	-69.3% (active)
CCC(C)c1ccccc1N1CC(C(=O)N2CCN(S(=O)(=O)c3ccc(F)cc3)CC2)CC1=O (configuration not stated)	-6.2%

Structure (SMILES)	activity change
COc1cccc(/C=N/Nc2cc(C)nc(-c3ccccc3O)n2)c1O	-99.4% (active)
O=C(C1=C[C@H](C2CC2)C[C@H](OCc2ccc(CO)cc2)O1)N1CCN(Cc2ccccc2)CC1	-22.6%
COc1ccc(/C=C(\C#N)c2c[nH]c3ccccc23)cc1	-102% (active)
COc1cccc(CNC(=O)c2n[nH]c3ccccc23)c1	-5.24%
CCCCNC(=O)C[C@@H]1C[C@@]2(C(=O)OC)CC(C)(C)CC=C2N(Cc2ccco2)C1=O	-1.57%
CCCOc1ccc(C(=O)C(CCC(CNCC)C(=O)c2ccc(OCCC)cc2)CNCC)cc1 (configuration not stated)	-94% (active)
COC(=O)c1ccc(CN2C(=O)C(Cc3ccccc3)ON=C2c2ncccc2C)o1 (configuration not stated)	0%
COc1ccc2nc(C)cc(Nc3cccc(C(=O)O)c3)c2c1	10.8%
COc1ccc(CCNS(=O)(=O)c2cccc([N+](=O)[O-])c2)cc1	-12.5%
O=c1[nH]c2c(c(=O)n1-c1ccccc1)CCO2	0%
O=C(COC(=O)c1ccccc1)c1ccc2c(c1)OCCO2	-8.63%
CCCCCCCCN1C(=O)[C@H](CC(=O)NCC23CC4CC(CC(C4)C2)C3)C[C@@]2(C(=O)OC)CCCCC=C12	-29.6%
O=C(c1ccncc1)N1CCN(c2ccc3ccccc3n2)CC1	5.08%
Nc1nc(NC(=O)/C=C/c2ccc(F)cc2)nn1-c1ccccc1	-2.85%
CCOc1ccc(OCC)c(-c2c(=O)n(OCc3ccc(Cl)cc3)c3ccccc3[n+]2[O-])c1	-67% (active)
Cc1cc(C)nc(NNC2=CC(=O)CC(C)(C)C2)n1	31.9%
CC(=O)OCC(C)n1c(=O)c2ccccc2n1C(C)=O (configuration not stated)	21.8%
CCOC(=O)C1CCCN(C(=O)c2ccc(N(C)C)cc2)CC1 (configuration not stated)	14.2%
CCn1c(SCC(=O)Nc2nc(C)cs2)nnc1C(C)NC(=O)c1ccccc1 (configuration not stated)	-6.67%
